Data on 30 molecules can be found in PubChem BioAssay (Tox21).

Molecules are shown by their SMILES. Several values for one entry are separate records, joined by “and”; a condition that tells them apart may be missing. Equal values may be shown once. Records with an inconclusive call do not appear. Some compounds were tested as several samples or in several runs, with calls that do not always agree. Activity calls are given as the source filed them. The call rests on the fitted dose curve. Non-standard residues stand in square brackets, D forms with d. Residues, ends and D or L forms follow the SMILES beside them. pGlu = O=C1CC[C@@H](C(=O)O)N1

In assay [1] the target is Acetylcholinesterase (Homo sapiens) (UniProt P22303). Description: Acetylcholinesterase (AChE) small molecule antagonists: colormetric cell-based qHTS assay (AID 1347395). Further: nearly all actives have a fitted effect of over 30% in size. Further: potency means the concentration at half of the fitted maximal effect. An outline of the steps: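 Colorimetric readout: DTNB quantifies thiocholine from acetylthiocholine hydrolysed by endogenous AChE of SH-SY5Y cells (2,000/well, plated overnight). Compound pretreatment 30 min, substrate incubation 90 min, both 37 C.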
Sequence of Acetylcholinesterase (Homo sapiens) (P22303 whole entry, looked up): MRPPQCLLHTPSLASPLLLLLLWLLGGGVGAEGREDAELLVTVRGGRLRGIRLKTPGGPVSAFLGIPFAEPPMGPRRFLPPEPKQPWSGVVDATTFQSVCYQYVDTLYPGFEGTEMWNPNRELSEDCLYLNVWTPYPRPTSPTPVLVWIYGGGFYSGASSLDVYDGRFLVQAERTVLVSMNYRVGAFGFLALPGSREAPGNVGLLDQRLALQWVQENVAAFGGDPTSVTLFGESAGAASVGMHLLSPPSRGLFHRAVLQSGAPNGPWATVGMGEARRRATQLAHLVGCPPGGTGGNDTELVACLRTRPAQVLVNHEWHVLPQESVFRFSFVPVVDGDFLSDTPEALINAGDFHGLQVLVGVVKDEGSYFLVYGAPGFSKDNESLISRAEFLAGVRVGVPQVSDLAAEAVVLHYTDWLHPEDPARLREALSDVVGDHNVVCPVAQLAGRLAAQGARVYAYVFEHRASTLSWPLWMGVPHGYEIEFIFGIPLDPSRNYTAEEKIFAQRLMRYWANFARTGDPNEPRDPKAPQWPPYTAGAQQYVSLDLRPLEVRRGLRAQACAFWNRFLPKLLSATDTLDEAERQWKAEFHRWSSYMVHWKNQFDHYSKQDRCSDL

Assay [2] shares this target. Kind of assay: Acetylcholinesterase (AChE) small molecule antagonists: enzyme-based qHTS assay (AID 1347397). Further: nearly all actives have a fitted effect of over 55% in size. Further: potency means the concentration at half of the fitted maximal effect. The note with it: Potency: AChE enzyme activity inhibition; outcome: AChE enzyme activity inhibition. In a few lines:
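Recombinant human AChE, dispensed at 50 mU/mL, was preincubated with Tox21 10K compounds or DMSO vehicle for 30 min at room temperature. DTNB plus acetylthiocholine was then added, and thiocholine was measured colorimetrically after a further 10 min.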

Assay [3] shares this target. Kind of assay: Acetylcholinesterase (AChE) small molecule antagonists: fluorescence cell-based qHTS assay (AID 1347398). Further: nearly all actives have a fitted effect of over 50% in size. Further: potency means the concentration at half of the fitted maximal effect. The following applies: Potency: AChE activity; outcome: AChE activity. An outline of the steps: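 Human SH-SY5Y cells were plated overnight at 37 C, exposed to compound for 30 min at 37 C, 5% CO2, then given acetylthiocholine plus Thiolite Green for 40 min at room temperature; thiocholine fluorescence (Ex/Em 490/520 nm) reports endogenous AChE activity.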

Assay [4] shares this target. Kind of assay: Acetylcholinesterase (AChE) small molecule antagonists: enzyme-based qHTS assay with human liver microsomes (AID 1347399). Further: nearly all actives have a fitted effect of over 60% in size. The note with it: Potency: qHTS inhibition; outcome: qHTS inhibition. In a few lines: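 Recombinant human AChE (50 mU/mL in the enzyme mix) and human liver microsomes (0.25 mg/mL final) were preincubated with compound and NADPH (0.25 mg/mL final) for 30 min at 37 C. Acetylthiocholine/DTNB was then added; thiocholine was read colorimetrically after 10 min at room temperature.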
On the % scale 0 is the no-effect control and ±100 the full control effect.

In the case of `CCNC(=O)[C@@H]1CCCN1C(=O)[C@H](CCCN=C(N)N)NC(=O)[C@H](CC(C)C)NC(=O)CNC(=O)[C@H](Cc1ccc(O)cc1)NC(=O)[C@H](CO)NC(=O)[C@H](Cc1c[nH]c2ccccc12)NC(=O)[C@H](Cc1cnc[nH]1)NC(=O)[C@@H]1CCC(=O)N1` ([pGlu]HWSYGLRP-NHEt), the Potency result in assay [1], in assay [2], in assay [3] and in assay [4] was “inactive” each time.

As for `CC(C)CCCC(C)CCCC(C)CCCCC(C)CCCC(C)CCCC(C)C` (stereo not given), the Potency entry in assay [1], in assay [2], in assay [3] and in assay [4] was “inactive” in each case.

Take `O=C(O)O`: the activity, negative = inhibition in assay [1] is -0.194% [at 10.5 µM] (inactive). The activity change, negative = inhibition is 0.136% [at 10.5 µM] (inactive) in assay [2], 2.47% [at 10.5 µM] (inactive) in assay [3] and -6.48% [at 10.5 µM] (inactive) in assay [4].

Regarding `C=CC(C)(O)CC/C=C(\C)CC` (stereo not given), the Potency result in assay [1], in assay [2], in assay [3] and in assay [4] was “inactive” each time.

For the molecule `CCN(CCN)c1cccc(C)c1`, the Potency entry in assay [1], in assay [2], in assay [3] and in assay [4] was “inactive” throughout.

In the case of `CC1(C)O[C@@H]2[C@@H](CO[C@@]3(COS(N)(=O)=O)OC(C)(C)O[C@@H]23)O1`, the Potency result in assay [1], in assay [2], in assay [3] and in assay [4] was “inactive” throughout.

For the molecule `OC[C@@H](O)[C@@H](O)[C@H](O)[C@@H](O)CO`, the Potency entry in assay [1], in assay [2], in assay [3] and in assay [4] was “inactive” in each case.

On to `COc1cc([N+](=O)[O-])ccc1N`, for which the Potency entry in assay [1], in assay [2], in assay [3] and in assay [4] was “inactive” each time.

Turning to `O=C(CCCCC(=O)Nc1c(I)cc(I)c(C(=O)O)c1I)Nc1c(I)cc(I)c(C(=O)O)c1I`, the Potency entry in assay [1], in assay [2], in assay [3] and in assay [4] was “inactive” in each case.

Take `Oc1ccc(N=Nc2ccccc2)cc1`: the Potency entry in assay [1], in assay [2], in assay [3] and in assay [4] was “inactive” throughout.

`COc1cccc(OC)c1C(=O)N[C@@H]1C(=O)N2[C@@H]1SC(C)(C)[C@@H]2C(=O)O`: the Potency result in assay [1], in assay [2], in assay [3] and in assay [4] was “inactive” throughout.

In the case of `O=[N+]([O-])c1ccc(O)cc1`, the Potency entry in assay [1], in assay [2], in assay [3] and in assay [4] was “inactive” throughout.

`CC1(C)CO[C@@H](CC(=O)O)CN1`: the Potency result in assay [1], in assay [2], in assay [3] and in assay [4] was “inactive” each time.

Turning to `CCO[Si](CCCN)(OCC)OCC`, the Potency result in assay [1], in assay [2], in assay [3] and in assay [4] was “inactive” in each case.

As for `CC(C)C(=O)OC/C=C/c1ccccc1`, the Potency entry in assay [1], in assay [2], in assay [3] and in assay [4] was “inactive” in each case.

Regarding `CCNc1cccc(C)c1`, the Potency entry in assay [1], in assay [2], in assay [3] and in assay [4] was “inactive” each time.

In the case of `CC(=O)Oc1c(C)c(C)c2c(c1C)CC[C@@](C)(CCC[C@H](C)CCC[C@H](C)CCCC(C)C)O2`, the Potency result in assay [1], in assay [2], in assay [3] and in assay [4] was “inactive” each time.

`C=CC(=O)OCCCCCC`: the Potency entry in assay [1], in assay [2], in assay [3] and in assay [4] was “inactive” each time.

In the case of `O=C(c1ccc(O)cc1O)c1ccc(O)cc1O`, the Potency result in assay [1], in assay [2], in assay [3] and in assay [4] was “inactive” each time.

`CC(=O)C(C)O` (stereo not given): the Potency result in assay [1], in assay [2], in assay [3] and in assay [4] was “inactive” throughout.

For `CCCCCCCCCCCCCCCC[N+](C)(C)CC`, the Potency entry in assay [1] and in assay [4] was “inactive” each time. Further, the Potency in assay [2] was 71.2 µM (active); in assay [3], 63.5 µM (active) and 38.9 µM (active).

Take `CC/C(=C(\c1ccc(O)cc1)c1ccc(OCCN(C)C)cc1)c1ccccc1`: the Potency is 44.9 µM (active) in assay [1], 79.9 µM (active) in assay [2] and 40 µM (active) in assay [3]. The Potency result in assay [4] was “inactive”.

Turning to `Nc1ccc(N=Nc2ccc(N)cc2)cc1`, the Potency result in assay [1], in assay [2], in assay [3] and in assay [4] was “inactive” throughout.

On to `NS(=O)(=O)c1ccc(C(=O)O)cc1`, for which the Potency entry in assay [1], in assay [2], in assay [3] and in assay [4] was “inactive” each time.

`C=C(C)C(=O)OCc1ccccc1`: the Potency entry in assay [1], in assay [2], in assay [3] and in assay [4] was “inactive” each time.

`CCCN(CCC)S(=O)(=O)c1ccc(C(=O)O)cc1`: the Potency entry in assay [1], in assay [2], in assay [3] and in assay [4] was “inactive” in each case.

As for `CCOc1ccc(NC(N)=O)cc1`, the Potency entry in assay [1], in assay [2], in assay [3] and in assay [4] was “inactive” each time.

With `CCOCCn1c(N2CCCN(C)CC2)nc2ccccc21`, the Potency entry in assay [1], in assay [2], in assay [3] and in assay [4] was “inactive” in each case.

Turning to `CCn1cc(C(=O)O)c(=O)c2cnc(N3CCNCC3)nc21`, the Potency result in assay [1], in assay [2], in assay [3] and in assay [4] was “inactive” throughout.

With `C=CC(C)CCCC(C)(C)O` (stereo not given), the Potency result in assay [1] was “inactive and 28.3 µM (active)”; in assay [2] it was “inactive and 25.2 µM (active)”; in assay [3], “inactive and 22.4 µM (active)”. Further, the Potency result in assay [4] is “inactive”.
